# Inconclusive results are not listed. Where a call stands in place of a potency, no number is given. The source made the active and inactive calls. Calls follow the shape of the dose curve; as a rule, active = well fitted curve in the direction sought with a large enough effect; inconclusive = small, poorly fitted or top-dose-only effect, or another doubt; inactive = no such curve, though single readings can be large; an effect the other way counts as inactive or inconclusive.
# Tests used:
# [1] = test system: 3D7; assay: qHTS profiling for inhibitors of Plasmodium falciparum proliferation (AID 504749); also: nearly all actives have a fitted effect of over 60% in size; also: potency is read from the fitted curve at half-maximal effect; settings: P. falciparum in erythrocytes, SYBR Green DNA, 72 h; series mostly up to 28.7 µM
# How it was run: (§1)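 SYBR Green fluorescence (ex 485 nm, em 535 nm) reports parasite DNA after 72 h compound exposure of infected red cells at 0.3% parasitemia, 2.5% hematocrit; signal normalized to 0.29 uM artemisinin and vehicle wells.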
# [2] = test system: AA1029; assay: as above; settings: P. falciparum in erythrocytes, SYBR Green DNA, 72 h; series mostly up to 28.7 µM
# How it was run: as §1
# [3] = test system: CP238; assay: as above; settings: P. falciparum in erythrocytes, SYBR Green DNA, 72 h; series mostly up to 28.7 µM
# How it was run: as §1
# [4] = test system: CP247; assay: as above; settings: P. falciparum in erythrocytes, SYBR Green DNA, 72 h; series mostly up to 28.7 µM
# How it was run: as §1
# [5] = test system: CP250; assay: as above; settings: P. falciparum in erythrocytes, SYBR Green DNA, 72 h; series mostly up to 28.7 µM
# How it was run: as §1
# [6] = test system: CP256; assay: as above; settings: P. falciparum in erythrocytes, SYBR Green DNA, 72 h; series mostly up to 28.7 µM
# How it was run: as §1
# [7] = test system: CP260; assay: as above; settings: P. falciparum in erythrocytes, SYBR Green DNA, 72 h; series mostly up to 28.7 µM
# How it was run: as §1
# [8] = test system: CP265; assay: as above; settings: P. falciparum in erythrocytes, SYBR Green DNA, 72 h; series mostly up to 28.7 µM
# How it was run: as §1
# [9] = test system: FAB9; assay: as above; settings: P. falciparum in erythrocytes, SYBR Green DNA, 72 h; series mostly up to 28.7 µM
# How it was run: as §1
# [10] = test system: HB3; assay: as above; settings: P. falciparum in erythrocytes, SYBR Green DNA, 72 h; series mostly up to 28.7 µM
# How it was run: as §1
# [11] = test system: ICS; assay: as above; settings: P. falciparum in erythrocytes, SYBR Green DNA, 72 h; series mostly up to 28.7 µM
# How it was run: as §1
# [12] = test system: N140; assay: as above; settings: P. falciparum in erythrocytes, SYBR Green DNA, 72 h; series mostly up to 28.7 µM
# How it was run: as §1
# [13] = test system: P93_24; assay: as above; settings: P. falciparum in erythrocytes, SYBR Green DNA, 72 h; series mostly up to 28.7 µM
# How it was run: as §1
# [14] = test system: P94_40; assay: as above; settings: P. falciparum in erythrocytes, SYBR Green DNA, 72 h; series mostly up to 28.7 µM
# How it was run: as §1
# [15] = test system: PAD; assay: as above; settings: P. falciparum in erythrocytes, SYBR Green DNA, 72 h; series mostly up to 28.7 µM
# How it was run: as §1
# [16] = test system: TAB109; assay: as above; settings: P. falciparum in erythrocytes, SYBR Green DNA, 72 h; series mostly up to 28.7 µM
# How it was run: as §1
# [17] = biological target: ATP-dependent 6-phosphofructokinase (Trypanosoma brucei brucei) (UniProt O15648); assay: qHTS Assay to Find Inhibitors of T. brucei phosphofructokinase: hit validation (AID 492961);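 also: luminescence reports ADP formed as PFK phosphorylates fructose-6-phosphate with ATP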
# How it was run: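 Compounds titrated; %activity normalized to 0x and 1x enzyme controls, curve-fitted. Readout: ADP-Glo luminescence after 45 min room-temperature reaction of 1.25 nM PFK, 0.1 mM ATP, 0.5 mM F6P, pH 8.0.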
# [18] = test system: JCK; assay: qHTS profiling for inhibitors of Plasmodium falciparum proliferation (AID 504749); also: nearly all actives have a fitted effect of over 60% in size; also: potency is read from the fitted curve at half-maximal effect; settings: P. falciparum in erythrocytes, SYBR Green DNA, 72 h; series mostly up to 28.7 µM
# How it was run: as §1
# [19] = biological target: Cytochrome P450 3A4 (Homo sapiens) (UniProt P08684); assay: qHTS Assay for Activators of Cytochrome P450 3A4 (AID 885); also: nearly all actives have a fitted effect of over 65% in size
# How it was run: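 Human CYP3A4 dealkylates Luciferin-PPXE to luciferin, which luciferase detection converts to light. Substrate was at its KM (25uM), buffer 200mM KPO4, reaction 60 min at RT.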
# [20] = biological target: Muscarinic acetylcholine receptor M1 (Rattus norvegicus) (UniProt P08482); assay: qHTS Assay for Antagonists of Acetylcholine Muscarinic M1 Receptor: Kinetic Measurement of Intracellular Calcium Response (AID 943); also: nearly all actives have a fitted effect of over 75% in size; also: potency is read from the fitted curve at half-maximal effect
# How it was run: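 Read-out: peak over basal Fluo-4 fluorescence, kinetic at 1 Hz for 4 min after EC80 carbachol (100 nM final). Rat M1-CHO cells, dye loaded 1 h at 37C, compound added 10 min before agonist.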
# Chain of ATP-dependent 6-phosphofructokinase (Trypanosoma brucei brucei) (O15648 whole entry, looked up): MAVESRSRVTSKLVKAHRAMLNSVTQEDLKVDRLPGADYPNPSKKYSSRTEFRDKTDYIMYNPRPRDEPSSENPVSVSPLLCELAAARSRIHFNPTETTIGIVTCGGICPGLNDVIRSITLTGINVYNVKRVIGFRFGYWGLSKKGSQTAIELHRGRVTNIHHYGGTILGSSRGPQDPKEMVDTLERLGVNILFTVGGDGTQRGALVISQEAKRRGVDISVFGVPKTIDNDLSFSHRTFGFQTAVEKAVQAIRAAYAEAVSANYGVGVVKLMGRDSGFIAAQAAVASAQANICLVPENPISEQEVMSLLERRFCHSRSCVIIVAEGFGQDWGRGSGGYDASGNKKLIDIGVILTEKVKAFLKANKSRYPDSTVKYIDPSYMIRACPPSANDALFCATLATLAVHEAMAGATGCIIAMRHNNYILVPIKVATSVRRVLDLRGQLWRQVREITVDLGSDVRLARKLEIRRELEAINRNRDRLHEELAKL
# Chain of Cytochrome P450 3A4 (Homo sapiens) (P08684 whole entry, looked up): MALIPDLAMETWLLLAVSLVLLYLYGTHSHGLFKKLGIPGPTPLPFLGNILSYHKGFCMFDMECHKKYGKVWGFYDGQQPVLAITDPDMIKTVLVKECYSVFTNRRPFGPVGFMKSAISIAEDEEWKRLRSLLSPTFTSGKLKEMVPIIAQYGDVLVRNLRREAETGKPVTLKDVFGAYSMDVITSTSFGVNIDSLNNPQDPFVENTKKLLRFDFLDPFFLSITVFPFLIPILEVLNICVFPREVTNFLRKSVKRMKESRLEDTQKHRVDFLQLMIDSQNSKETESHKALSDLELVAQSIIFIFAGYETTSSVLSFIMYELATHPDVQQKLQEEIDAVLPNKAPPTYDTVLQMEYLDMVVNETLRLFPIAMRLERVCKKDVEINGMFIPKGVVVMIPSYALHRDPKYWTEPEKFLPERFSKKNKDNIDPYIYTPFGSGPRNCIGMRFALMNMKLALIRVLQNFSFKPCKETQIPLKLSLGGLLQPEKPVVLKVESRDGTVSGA
# Chain of Muscarinic acetylcholine receptor M1 (Rattus norvegicus) (P08482 whole entry, looked up): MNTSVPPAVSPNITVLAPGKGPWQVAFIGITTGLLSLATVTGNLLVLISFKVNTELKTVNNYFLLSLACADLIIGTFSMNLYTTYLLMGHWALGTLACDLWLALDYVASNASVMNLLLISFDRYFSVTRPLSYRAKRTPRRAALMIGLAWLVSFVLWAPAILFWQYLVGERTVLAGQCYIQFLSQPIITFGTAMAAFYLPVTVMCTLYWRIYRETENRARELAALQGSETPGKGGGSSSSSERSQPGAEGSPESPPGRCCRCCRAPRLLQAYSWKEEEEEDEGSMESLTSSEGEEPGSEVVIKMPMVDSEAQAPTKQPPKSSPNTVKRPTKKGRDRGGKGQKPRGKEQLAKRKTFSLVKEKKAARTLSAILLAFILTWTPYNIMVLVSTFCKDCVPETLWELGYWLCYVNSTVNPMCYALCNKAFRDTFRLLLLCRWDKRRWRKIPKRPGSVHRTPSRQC
smiles,measurement,setting,value
N[C@H](Cc1ccc(O)c(O)c1)C(=O)O,Potency,[1],inactive
same,Potency,[2],inactive
same,Potency,[3],inactive
same,Potency,[4],inactive
same,Potency,[5],inactive
same,Potency,[6],inactive
same,Potency,[7],inactive
same,Potency,[8],inactive
same,Potency,[9],inactive
same,Potency,[10],inactive
same,Potency,[11],inactive
same,Potency,[12],inactive
same,Potency,[13],inactive
same,Potency,[14],inactive
same,Potency,[15],inactive
same,Potency,[16],inactive
COc1ccc(CCNC[C@@H](O)c2ccc(O)cc2)cc1OC,outcome,[17],inactive
same,Potency,[1],inactive
same,Potency,[2],inactive
same,Potency,[3],inactive
same,Potency,[4],inactive
same,Potency,[5],inactive
same,Potency,[6],inactive
same,Potency,[7],inactive
same,Potency,[8],inactive
same,Potency,[9],inactive
same,Potency,[10],inactive
same,Potency,[11],inactive
same,Potency,[18],inactive
same,Potency,[12],inactive
same,Potency,[13],inactive
same,Potency,[14],inactive
same,Potency,[15],inactive
same,Potency,[16],inactive
NCCC(=O)NCCc1cnc[nH]1,Potency,[19],inactive
same,Potency,[20],inactive
CN=C(N)NCCCC(N)C(=O)O (stereo not drawn),outcome,[17],inactive
same,Potency,[1],inactive
same,Potency,[2],inactive
same,Potency,[3],inactive
same,Potency,[4],inactive
same,Potency,[5],inactive
same,Potency,[6],inactive
same,Potency,[7],inactive
same,Potency,[8],inactive
same,Potency,[9],inactive
same,Potency,[10],inactive
same,Potency,[11],inactive
same,Potency,[18],inactive
same,Potency,[12],inactive
same,Potency,[13],inactive
same,Potency,[14],inactive
same,Potency,[15],inactive
same,Potency,[16],inactive
OC[C@H]1O[C@@H](n2cnc3c(NCCc4ccccc4)ncnc32)[C@H](O)[C@H]1O,Potency,[20],inactive
CN1C(=O)CCC1c1cccnc1 (stereo not drawn),outcome,[17],inactive
same,Potency,[1],inactive
same,Potency,[2],inactive
same,Potency,[3],inactive
same,Potency,[4],inactive
same,Potency,[5],inactive
same,Potency,[6],inactive
same,Potency,[7],inactive
same,Potency,[8],inactive
same,Potency,[9],inactive
same,Potency,[10],inactive
same,Potency,[11],inactive
same,Potency,[18],inactive
same,Potency,[12],inactive
same,Potency,[13],inactive
same,Potency,[14],inactive
same,Potency,[15],inactive
same,Potency,[16],inactive
N=C1Sc2ccccc2C2=NCCCN12,Potency,[19],inactive
N=C(N)SCCc1cccc(CCSC(=N)N)c1,Potency,[20],4.47 µM (active)
CN1C[C@H](C(=O)N[C@]2(C)O[C@@]3(O)C4CCCN4C(=O)[C@H](Cc4ccccc4)N3C2=O)C[C@@H]2c3cccc4[nH]cc(c34)C[C@H]21 (stereo partly drawn),Potency,[1],8.91 µM (active)
same,Potency,[2],3.55 µM (active)
same,Potency,[3],5.62 µM (active)
same,Potency,[4],7.08 µM (active)
same,Potency,[5],11.2 µM (active)
same,Potency,[6],7.94 µM (active)
same,Potency,[7],2 µM (active)
same,Potency,[8],5.62 µM (active)
same,Potency,[9],10 µM (active)
same,Potency,[10],2.24 µM (active)
same,Potency,[11],0.1 µM (active)
same,Potency,[18],10 µM (active)
same,Potency,[12],0.891 µM (active)
same,Potency,[13],1.41 µM (active)
same,Potency,[14],3.16 µM (active)
same,Potency,[15],0.355 µM (active)
same,Potency,[16],7.08 µM (active)
CCSC(N)=Nc1ccc(C(F)(F)F)cc1,Potency,[19],inactive
COc1cc2c(cc1OC)C(c1ccccc1)CN(C)CC2 (stereo not drawn),outcome,[17],inactive
same,Potency,[1],inactive
same,Potency,[3],inactive
same,Potency,[7],inactive
same,Potency,[9],inactive
same,Potency,[10],inactive
same,Potency,[18],inactive
same,Potency,[12],inactive
same,Potency,[15],inactive
NCCCCNS(=O)(=O)c1cccc2c(Cl)cccc12,Potency,[19],inactive
same,Potency,[20],14.1 µM (active)
CC(C)(C)[C@]1(O)CCN2CC3c4ccccc4CCc4cccc(c43)[C@@H]2C1 (stereo partly drawn),outcome,[17],inactive
same,Potency,[2],7.94 µM (active)
same,Potency,[11],10 µM (active)
same,Potency,[18],inactive
same,Potency,[13],11.2 µM (active)
CC(=O)NCCc1ccc(O)c(O)c1,Potency,[20],inactive
COC(=O)c1c(-c2cc(OC)c(OC)c(OC)c2)c2ccc(OCc3ccccn3)cc2c(=O)n1-c1ccc(N)cc1,Potency,[19],inactive
same,Potency,[20],inactive
CCn1c(=O)c2[nH]c(-c3ccccc3)nc2n(CC)c1=O,Potency,[19],inactive
CC(C)C[C@H]1C(=O)N2CCCC2[C@]2(O)O[C@](NC(=O)[C@@H]3C=C4c5cccc6[nH]c(Br)c(c56)C[C@H]4N(C)C3)(C(C)C)C(=O)N12 (stereo partly drawn),outcome,[17],inactive
same,Potency,[1],3.98 µM (active)
same,Potency,[2],3.55 µM (active)
same,Potency,[3],10 µM (active)
same,Potency,[4],8.91 µM (active)
same,Potency,[5],12.6 µM (active)
same,Potency,[6],11.2 µM (active)
same,Potency,[7],1.58 µM (active)
same,Potency,[8],5.62 µM (active)
same,Potency,[9],8.91 µM (active)
same,Potency,[10],2.82 µM (active)
same,Potency,[11],0.708 µM (active)
same,Potency,[18],10 µM (active)
same,Potency,[12],3.16 µM (active)
same,Potency,[13],2.82 µM (active)
same,Potency,[14],2.82 µM (active)
same,Potency,[15],3.98 µM (active)
same,Potency,[16],5.62 µM (active)
CCCC(=O)NCCc1c2n(c3ccc(OC)cc13)Cc1ccccc1-2,Potency,[19],inactive
same,Potency,[20],inactive
